PubChem BioAssay (NCI)
Several values for one entry are separate records, joined by “and”; a condition that tells them apart may be missing. Equal entries are not always repeated. About 83,000 compounds went through this panel and 20% of them were active in at least one assay; those are over-represented in the sample as a whole.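 Step 1: grow cells in 96-well plates. Step 2: add test compound at a single concentration. Step 3: incubate 48 h. Step 4: record percent growth.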 Activity calls are given as the source filed them. How the source made its calls: active means growth percent below 10; inactive means the rest.

tested on: IGROV1 ovarian; assay: NCI-60 one-dose screen, 48 h (100 = growth as untreated, 0 = no growth, -100 = all killed); settings: 10 µM unless noted

Structure (SMILES) | growth
O=C(/C=C/Nc1ccc(S(=O)(=O)Nc2ncccn2)cc1)c1ccc(N=Cc2c(O)[nH]c3ccccc23)cc1 | 118% (inactive)
CCCCCN1C(=O)/C(=c2\sc3n(c2=O)C2C(NN=3)N(CC)C(=O)N2CC)c2cccc(C)c21 (configuration not stated) | 44.8% (inactive)
C#C[C@]1(O)CC[C@H]2[C@@H]3CC=C4c5sc(Nc6ncccc6C)nc5CC[C@]4(C)[C@H]3CC[C@@]21C | 40% (inactive)
O=C1CSC(c2cn(-c3ccccc3)nc2-c2ccc(Cl)cc2)N1c1ccccc1 (configuration not stated) | 114% (inactive)
CC(=O)Nc1ccccc1-c1nc2ccccc2s1 | 101% (inactive)
O=C(/C=C/c1cccc(Br)c1)c1cccc(OCCCCOc2cccc(C(=O)/C=C/c3cccc(Br)c3)c2)c1 | 101% (inactive)
C/C(=C(\c1ccc(O)cc1)c1ccc(OCCN2CCCCCC2)cc1)c1ccc(Cl)cc1 | -65.1% (active)
Clc1ccc(CSc2nnc(-c3ccc(Cl)cc3)n2-c2ccccc2)cc1 | 75.9% (inactive)
O=C(CCCCCCNC(=O)C(O)(O)C(F)(F)F)Nc1nc2ccccc2s1 | -3.25% (active)
CC(C)NC(=O)c1cc(-c2ccc(NC(=O)Nc3ccc(F)c(C(F)(F)F)c3)cc2)nc2cccnc12 | 110% (inactive)
COc1ccc(-c2cnc(NC(=O)CCCCCCNC(=O)C(O)(O)C(F)(F)F)s2)cc1 | -18.7% (active)
C/C=C/CC(C)C(O)[C@H](NC(=O)[C@@H]1CCCN1C(=O)[C@](C)(CC)NC(=O)CCCCCCCCC)C(=O)N[C@@](C)(CC)C(=O)N[C@@H](CCC(N)=O)C(=O)N[C@H](CCC(N)=O)C(=O)NC(C)(C)C(=O)NC(C)(C)C(=O)N[C@@H](CCC(N)=O)C(=O)N[C@H](CC(C)C)C(=O)N[C@H](CO)CC(C)C (some centres not stated) | 52.1% (inactive) and -14.1% (active)
